Source: PubChem (several laboratories)
In the library only some 1.8% were active in any assay of this set; here they are far more common.
VLA-4 inh = inhibition in human VLA-4 binding assay, primary screen, VLA-4 allosteric modulator project, MLPCN library, flow cytometry, VLA-4 expressing cells | Integrin alpha-4 (Homo sapiens), P13612 | AID 2557, 2010 | ligand binding flow cytometry | hit rate 0.2% among 330,000 | inhibition, % (about 7 µM as worked out from the volumes in the protocol); in the data active = inhibition above about 50%
A3G deaminase = APOBEC3G DNA deaminase inhibitors, primary screen, biochemical, fluorescence, single-stranded DNA substrate, uHTS. inhibition, % at 20 µM. DNA dC->dU-editing enzyme APOBEC-3G (Homo sapiens), Q9HC16. recombinant A3G, ssDNA deamination FAM/TAMRA fluorescence. hit rate 0.28% among 330,000;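 active = inhibition of at least 40% at 20 µM, with no more than 30% in the related APOBEC3A deaminase screen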;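 note: plate controls were DMSO wells with A3G for no effect and wells lacking A3G enzyme for full effect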
Target sequence (Q9HC16 whole entry, looked up): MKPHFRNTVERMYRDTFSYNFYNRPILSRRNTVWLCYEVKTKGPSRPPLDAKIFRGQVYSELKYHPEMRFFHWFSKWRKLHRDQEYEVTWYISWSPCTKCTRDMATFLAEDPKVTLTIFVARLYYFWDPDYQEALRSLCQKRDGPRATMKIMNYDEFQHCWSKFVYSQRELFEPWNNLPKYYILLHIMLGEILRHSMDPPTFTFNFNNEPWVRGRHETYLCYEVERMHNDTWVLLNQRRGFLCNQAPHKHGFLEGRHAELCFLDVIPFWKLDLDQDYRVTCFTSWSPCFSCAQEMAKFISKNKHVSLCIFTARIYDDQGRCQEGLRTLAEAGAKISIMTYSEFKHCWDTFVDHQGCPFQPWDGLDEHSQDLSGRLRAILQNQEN
NRP1-CendR mod = modulators of CendR peptide binding to NRP-1, primary screen, biochemical, fluorescence polarization, uHTS; Neuropilin-1 (Homo sapiens), O14786; FAM-RPARPAR peptide binding to NRP-1; inhibition, % at 25 µM; hit rate 0.85% among 360,000; AID 602438, 2012;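 active = inhibition or corrected inhibition above about 18%, plus a signal ratio from 0.5 to 1.5, limit read from the data, passing the limit was not always enough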
beta cell repl = inducers of MIN6 beta-cell proliferation, primary screen, ATP luminescence, uHTS | MIN6 cells proliferation, ATPlite luminescence, 48 h; cells starved in 0.2% serum; 100% = growth in 10% serum | proliferation, % at 10 µM | hit rate 0.29% among 330,000 | AID 2380, 2010;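 active = compounds whose signal lies at least 3.5 SD above the mean of all wells on their plate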;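 note: 0% = DMSO-treated cells in low-serum medium and 100% = 10% serum control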
APOBEC3A inh = APOBEC3A ssDNA deaminase inhibitors, primary screen, selectivity assay for APOBEC3G inhibitor project, biochemical, FAM/TAMRA oligo cleavage fluorescence | hit rate 0.41% among 330,000 | recombinant A3A, FAM/TAMRA ssDNA deamination fluorescence | inhibition, % at 20 µM;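 active = at least 40% inhibition at 20 µM here, with at most 30% in a related deaminase screen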;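 note: plate controls were A3A with DMSO for no effect and wells lacking A3A enzyme for full effect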
Target sequence (P31941 whole entry, looked up): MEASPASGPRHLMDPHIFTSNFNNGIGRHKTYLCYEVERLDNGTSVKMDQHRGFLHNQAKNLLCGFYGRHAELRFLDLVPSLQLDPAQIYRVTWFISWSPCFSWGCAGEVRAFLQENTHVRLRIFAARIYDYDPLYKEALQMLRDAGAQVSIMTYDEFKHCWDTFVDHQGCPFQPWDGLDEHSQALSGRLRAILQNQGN
A3G conf = APOBEC3G deaminase inhibitor retest, confirmation, biochemical, fluorescence, single-stranded DNA substrate, single concentration; inhibition, % at 20 µM; shares compounds with A3G deaminase; recombinant A3G ssDNA deaminase, UDG/FAM-TAMRA fluorescence; hit rate 72% among 890; AID 493152, 2011;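 active = inhibition reaching a set limit in any replicate at 20 µM, the limit being 80% of the first screen's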
UDG ctr A3G = E. coli UDG inhibitors, confirmation, counter-screen for APOBEC3G inhibitor project, biochemical, single concentration, fluorescence, FAM/TAMRA oligo; shares compounds with A3G deaminase; UDG counterscreen; inhibition, % at 20 µM; 710 tested, under 10 active; AID 504715, 2011;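 active = compounds giving 40% or more inhibition at 20 µM in any one of the three replicates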;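 note: plate controls were DMSO wells with UDG and oligo for no effect and DMSO wells lacking both for full effect; inhibitors lower the FAM signal released by uracil excision and alkaline cleavage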
The depositor's hits bear a star.

What do the screens show for `O=C1CCC(C(=O)Nc2cccc(S(=O)(=O)Nc3ccccc3F)c2)=NN1`?
VLA-4 inh: -19.3; A3G deaminase: 72.9*; NRP1-CendR mod: 0.1; beta cell repl: -6.1; APOBEC3A inh: 4.7; A3G conf: 63.0*; UDG ctr A3G: 3.1

How did c1ccc(Cn2cc(CN3CCCO3)c(-c3ccc4c(c3)OCO4)n2)cc1 do in these assays?
VLA-4 inh: 17.3; A3G deaminase: -2.5; NRP1-CendR mod: -8.9; beta cell repl: 0.5; APOBEC3A inh: 0.5

What do the screens show for `O=C(O)c1ccccc1NS(=O)(=O)c1cccc(-n2sc3ccccc3c2=O)c1`?
VLA-4 inh: 10.8; A3G deaminase: 78.1*; NRP1-CendR mod: -97.6; beta cell repl: -2.6; APOBEC3A inh: 5.8; A3G conf: 87.2*; UDG ctr A3G: -1.9

How did COc1ccc(C(NC(=O)C2CCN(CCc3ccccc3)CC2)c2ccccn2)cc1 (centres undefined) do in these assays?
NRP1-CendR mod: -11.6

Results for COc1cc2c(cc1OC)C(C)N(CCc1ccc(Cl)cc1)CC2 (centres undefined) ?
VLA-4 inh: -7.0; A3G deaminase: 0.1; NRP1-CendR mod: -12.8; beta cell repl: -1.6; APOBEC3A inh: 1.4

How did Cc1nc2ccccc2c(C)c1CC(=O)N(CC(C)C)c1c(N)n(Cc2ccccc2)c(=O)[nH]c1=O do in these assays?
VLA-4 inh: 0.8; A3G deaminase: -2.3; NRP1-CendR mod: -3.4; beta cell repl: -3.6; APOBEC3A inh: 0.1

What do the screens show for `O=C(CSc1nn(-c2ccccc2)c(=S)s1)Nn1cnnc1`?
VLA-4 inh: 0.5; A3G deaminase: -7.4; NRP1-CendR mod: -1.7; beta cell repl: -2.8; APOBEC3A inh: -8.7

How did CCCC(C)c1nnc(NC(=O)CCS(=O)(=O)c2ccccc2)s1 (centres undefined) do in these assays?
VLA-4 inh: 3.7; A3G deaminase: 66.4*; NRP1-CendR mod: 11.8; beta cell repl: 0.0; APOBEC3A inh: 13.3; A3G conf: 56.2*; UDG ctr A3G: -3.8

Results for O=C(O)CC12CC3CC(C1)CC(n1ncc(N4CCC5(CC4)OCCO5)c(Cl)c1=O)(C3)C2 ?
VLA-4 inh: -1.8; A3G deaminase: -0.8; NRP1-CendR mod: 14.9; beta cell repl: -3.2; APOBEC3A inh: 4.9

What do the screens show for `CSc1nc2c(c(=O)[nH]c(=O)n2C)n1Cc1ccc(Cl)cc1`?
VLA-4 inh: 2.8; A3G deaminase: 53.0*; NRP1-CendR mod: 5.9; beta cell repl: -2.0; APOBEC3A inh: 1.5; A3G conf: 56.2*; UDG ctr A3G: -3.2

Results for Cc1c2cnn(CC(=O)Nc3c(F)c(F)cc(F)c3F)c(=O)c2c(C)n1Cc1ccccc1F ?
VLA-4 inh: 15.6; A3G deaminase: 44.9*; NRP1-CendR mod: -40.7; beta cell repl: 1.3; APOBEC3A inh: 27.5; A3G conf: 47.7*; UDG ctr A3G: -2.2

Results for O=C(c1ccccc1)c1ccccc1C(=O)N1CCN(Cc2ccccc2F)CC1 ?
A3G deaminase: -7.3; NRP1-CendR mod: -0.4; beta cell repl: -3.1; APOBEC3A inh: 0.1

How did CCN(CC)C(=O)c1csc([C@@H]2O[C@H](CO)[C@H](O)[C@H](O)[C@H]2O)n1 do in these assays?
NRP1-CendR mod: -7.7

How did O=C(Nc1ccccc1N1CCCCC1)c1cc(S(=O)(=O)N2CCOCC2)ccc1Cl do in these assays?
VLA-4 inh: 8.0; A3G deaminase: -6.4; NRP1-CendR mod: 1.2; beta cell repl: -5.9; APOBEC3A inh: -1.8

Results for C/C(N)=N\S(=O)(=O)c1ccc(Cl)cc1 ?
VLA-4 inh: -5.1; A3G deaminase: -6.1; NRP1-CendR mod: 1.6; beta cell repl: 0.2; APOBEC3A inh: -5.6

What do the screens show for `Cc1ccc(NC(=S)c2ccc3ccccc3n2)c(C)c1`?
VLA-4 inh: -7.7; A3G deaminase: 46.1*; NRP1-CendR mod: 7.1; beta cell repl: -1.6; APOBEC3A inh: 2.6; A3G conf: 21.7*; UDG ctr A3G: -5.2

Results for Cc1ccc(SSc2cc(C)ccc2N)c(N)c1 ?
VLA-4 inh: 12.1; A3G deaminase: 79.5*; NRP1-CendR mod: 3.4; beta cell repl: -8.1; APOBEC3A inh: 1.6; A3G conf: 86.2*

How did COc1ccc(NS(=O)(=O)c2cc(NC(=O)c3ccc(=O)[nH]c3)ccc2N2CCCC2)cc1 do in these assays?
VLA-4 inh: -0.9; A3G deaminase: 0.2; NRP1-CendR mod: 16.9; beta cell repl: -2.9; APOBEC3A inh: 4.4

Results for Cc1cccc(NC(=O)CSc2ncnc3nc[nH]c23)c1C ?
VLA-4 inh: 3.1; A3G deaminase: 8.2; NRP1-CendR mod: -4.6; beta cell repl: -3.7; APOBEC3A inh: 34.3

What do the screens show for `S=c1[nH]nc(C2CCCCC2)n1/N=C/c1ccncc1`?
VLA-4 inh: -2.5; A3G deaminase: 48.0*; NRP1-CendR mod: 4.4; beta cell repl: 4.4; APOBEC3A inh: -3.5; A3G conf: 68.5*; UDG ctr A3G: -3.8

How did CN(C)S(=O)(=O)c1cc(NC(=O)CN2CCN(c3ccc(O)cc3)CC2)ccc1Cl do in these assays?
VLA-4 inh: 7.0; A3G deaminase: 58.1*; NRP1-CendR mod: 8.7; beta cell repl: -5.8; APOBEC3A inh: -1.6; A3G conf: 16.5; UDG ctr A3G: -5.8

How did O=c1c2cc(F)ccc2sn1-c1ccc(F)cc1 do in these assays?
VLA-4 inh: -8.4; A3G deaminase: 72.3*; NRP1-CendR mod: -10.0; beta cell repl: -7.5; APOBEC3A inh: -1.6; A3G conf: 78.0*; UDG ctr A3G: 0.7

How did Cc1ccc(NC2Sc3ccccc3NC2=O)cc1 (centres undefined) do in these assays?
VLA-4 inh: -0.6; A3G deaminase: 51.5*; NRP1-CendR mod: -4.5; beta cell repl: -6.5; APOBEC3A inh: -3.8; A3G conf: 20.8; UDG ctr A3G: -1.4

What do the screens show for `COC(=O)c1ccccc1NC(=O)CN1CCN(C(=O)c2ccco2)CC1`?
VLA-4 inh: -0.2; A3G deaminase: -3.2; NRP1-CendR mod: 4.5; beta cell repl: -0.5; APOBEC3A inh: -4.0

Results for C[C@H](O)[C@H](O)[C@H]1CNc2nc(N)[nH]c(=O)c2N1 ?
VLA-4 inh: 1.1; A3G deaminase: 40.8*; NRP1-CendR mod: 3.6; beta cell repl: -3.6; APOBEC3A inh: 2.1; A3G conf: 34.1*
